Test results: PubChem BioAssay AID1159580 (chemical genetic matrix, 2015)
“And” between values parts separate entries of the source, which are not always exact repeats. Equal entries are not always repeated. The whole screen tested about 5,500 compounds, of which about 2,000 (36%) were called active. Not shown: some 18% with an inconclusive outcome. Cut-off read from the data, not from the text of the source: active = normalized growth mostly below about 0.91 (no sharp cut-off); inconclusive = no clear call, values can overlap the other calls; inactive = mostly above about 0.92. This is one part of the list. Where a structure was tested more than once in an assay, its records may differ in their call.

Test: chemical genetic growth profiling, strain panel (AID 1159580);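 note: tested at 20 µM; growth read once vehicle control cultures reached saturation at 30 °C; 1 = growth at the plate median or of vehicle wells; lower values mean less growth of the strain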
Conditions: S. cerevisiae deletion strains, growth OD

Measured: normalized growth

O=c1c2ccccc2[se]n1-c1ccccc1
active: locus YAL021C, strain ccr4, stronger effect = lower value 0.0697 | locus YAL026C, strain drs2, stronger effect = lower value 0.0626 | locus YAL030W, strain snc1, stronger effect = lower value 0.057 | locus YBL061C, strain skt5, stronger effect = lower value 0.0616 | locus YBR009C, strain hhf1, stronger effect = lower value 0.067 | locus YBR021W, strain FUR4, stronger effect = lower value 0.0951 | locus YBR023C, strain chs3, stronger effect = lower value 0.0842 | locus YBR231C, strain swc5, stronger effect = lower value 0.129 | locus YBR279W, strain paf1, stronger effect = lower value 0.0647 | locus YCL011C, strain gbp2, stronger effect = lower value 0.057 | locus YCL016C, strain dcc1, stronger effect = lower value 0.102 | locus YCL029C, strain bik1, stronger effect = lower value 0.873 | locus YCL061C, strain MRC1, stronger effect = lower value 0.0738 | locus YCL069W, strain vba3, stronger effect = lower value 0.0606 | locus YCR088W, strain abp1, stronger effect = lower value 0.0595 | locus YDL005C, strain med2, stronger effect = lower value 0.071 | locus YDL035C, strain GPR1, stronger effect = lower value 0.0537 | locus YDL040C, strain nat1, stronger effect = lower value 0.909 | locus YDL074C, strain BRE1, stronger effect = lower value 0.0969 | locus YDL101C, strain DUN1, stronger effect = lower value 0.869 | locus YDL134C, strain PPH21, stronger effect = lower value 0.0461 | locus YDL192W, strain arf1, stronger effect = lower value 0.0608 | locus YDR001C, strain nth1, stronger effect = lower value 0.0663 | locus YDR069C, strain doa4, stronger effect = lower value 0.0621 | locus YDR101C, strain arx1, stronger effect = lower value 0.437 | locus YDR137W, strain rgp1, stronger effect = lower value 0.754 | locus YDR159W, strain sac3, stronger effect = lower value 0.854 | locus YDR162C, strain NBP2, stronger effect = lower value 0.054 | locus YDR195W, strain ref2 1.46 [resistant] | locus YDR297W, strain sur2, stronger effect = lower value 0.06 | locus YDR318W, strain mcm21, stronger effect = lower value 0.0683 | locus YDR334W, strain swr1, stronger effect = lower value 0.0625 | locus YDR335W, strain msn5, stronger effect = lower value 0.574 | locus YDR388W, stronger effect = lower value 0.0602 | locus YDR392W, strain spt3, stronger effect = lower value 0.0762 | locus YDR502C, strain sam2, stronger effect = lower value 0.0635 | locus YEL003W, strain gim4, stronger effect = lower value 0.106 | locus YEL037C, strain rad23, stronger effect = lower value 0.0632 | locus YEL061C, strain CIN8 (second series), stronger effect = lower value 0.0621 | locus YEL061C, strain CIN8, stronger effect = lower value 0.0485 | locus YER015W, strain faa2, stronger effect = lower value 0.0679 | locus YER016W, strain bim1, stronger effect = lower value 0.147 | locus YER110C, stronger effect = lower value 0.0784 | locus YER155C, strain BEM2 (second series), stronger effect = lower value 0.0943 | locus YER155C, strain BEM2, stronger effect = lower value 0.0677 | locus YER167W, strain BCK2, stronger effect = lower value 0.0545 | locus YFR010W, strain ubp6, stronger effect = lower value 0.07 | locus YGL078C, strain dbp3, stronger effect = lower value 0.0555 | locus YGL086W, strain mad1, stronger effect = lower value 0.062 | locus YGL167C, strain pmr1, stronger effect = lower value 0.0891 | locus YGL173C, strain kem1, stronger effect = lower value 0.0711 | locus YGL227W, strain vid30, stronger effect = lower value 0.0629 | locus YGL240W, strain doc1, stronger effect = lower value 0.0921 | locus YGL248W, strain PDE1, stronger effect = lower value 0.0477 | locus YGL253W, strain hxk2, stronger effect = lower value 0.0553 | locus YGR135W, strain pre9, stronger effect = lower value 0.0669 | locus YGR252W, strain gcn5, stronger effect = lower value 0.162 | locus YHR013C, strain ard1, stronger effect = lower value 0.11 | locus YHR027C, strain rpn1, stronger effect = lower value 0.0642 | locus YHR030C, strain SLT2, stronger effect = lower value 0.0507 and 0.0959 | locus YHR079C, strain IRE1 (second series), stronger effect = lower value 0.65 | locus YHR079C, strain IRE1, stronger effect = lower value 0.12 | locus YHR094C, strain hxt1, stronger effect = lower value 0.0617 | locus YHR129C, strain ARP1, stronger effect = lower value 0.0594 | locus YHR142W, strain chs7, stronger effect = lower value 0.0813 | locus YHR200W, strain rpn10, stronger effect = lower value 0.0601 | locus YIL066C, strain RNR3, stronger effect = lower value 0.0543 | locus YIL073C, strain SPO22, stronger effect = lower value 0.114 | locus YIL125W, strain kgd1, stronger effect = lower value 0.0566 | locus YIR030C, strain dcg1, stronger effect = lower value 0.0629 | locus YJL092W, strain hpr5, stronger effect = lower value 0.0617 | locus YJL095W, strain BCK1 (second series), stronger effect = lower value 0.0731 | locus YJL095W, strain BCK1, stronger effect = lower value 0.12 and 0.111 | locus YJL115W, strain asf1, stronger effect = lower value 0.0858 | locus YJL129C, strain trk1, stronger effect = lower value 0.769 | locus YJL134W, strain LCB3, stronger effect = lower value 0.0503 | locus YJL154C, strain vps35, stronger effect = lower value 0.0602 | locus YJL164C, strain tpk1, stronger effect = lower value 0.0617 | locus YJL166W, strain qcr8, stronger effect = lower value 0.0635 | locus YJL168C, strain set2, stronger effect = lower value 0.0616 | locus YJR043C, strain POL32, stronger effect = lower value 0.0678
inactive: locus YAL040C, strain CLN3, stronger effect = lower value 0.981 | locus YBR171W, strain sec66, stronger effect = lower value 0.927 | locus YBR229C, strain ROT2, stronger effect = lower value 1.02 | locus YCL061C, strain MRC1 (second series), stronger effect = lower value 0.952 | locus YDL185W, strain tfp1, stronger effect = lower value 0.999 | locus YDR363W, strain ESC2, stronger effect = lower value 0.988 | locus YER002W, strain NOP16, stronger effect = lower value 0.999 | locus YER111C, strain swi4, stronger effect = lower value 0.937 | locus YJL187C, strain SWE1 (second series), stronger effect = lower value 0.907 | locus YJR066W, strain TOR1, stronger effect = lower value 0.883
0.0627 (active) and 0.948 (inactive): locus YAL013W, strain DEP1, stronger effect = lower value
0.0595 (active) and 0.975 (inactive): locus YGR078C, strain PAC10, stronger effect = lower value
0.0625 (active) and 0.862 (inactive): locus YGR229C, strain SMI1, stronger effect = lower value
0.0598 (active) and 0.956 (inactive): locus YDR150W, strain NUM1, stronger effect = lower value
